Where “and” joins values, the source holds several entries; their conditions need not be identical. Equal values may be shown once. Results filed as inconclusive are left out. Some structures have more than one record in an assay (separate samples or runs), and their calls can disagree. Calls of active or inactive are those of the source. The calls were made as follows, unless noted: active = hit-call score of the fitted dose curve at least 0.9, where 1 is the maximum; inactive = score below 0.9.

In PubChem BioAssay (EPA / NIEHS) one finds outcome and AC50 data, which are given here for five compounds.

The target in assay [1] is Oxysterols receptor LXR-beta (Homo sapiens) (UniProt P55055). As to the kind of experiment: ATG_LXRb_TRANS: Attagene TRANS-FACTORIAL HepG2 Assay for human Liver X Receptor beta (LXRb) (AID 2282981; active = hit-call score of the fitted dose curve at least 0.9, where 1 is the maximum). Particulars: HepG2 Attagene TRANS GAL4-LXRb reporter, mRNA. The method in brief:
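Transient transfection HepG2 (multiplexed RTUs, GAL4-UAS); NR-Gal4 chimera; 24 h exposure; RNA → RT-PCR → 6-FAM primer extension → HpaI → CE; increase vs DMSO.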

In assay [2] the target is Hepatocyte nuclear factor 4-alpha (Homo sapiens) (UniProt P41235). The assay is described as follows: ATG_HNF4a_TRANS: Attagene TRANS-FACTORIAL HepG2 Assay for human Hepatocyte Nuclear Factor 4 alpha (HNF4a) (AID 2282982; active = hit-call score of the fitted dose curve at least 0.9, where 1 is the maximum). Particulars: HepG2 HNF4a transactivation reporter, mRNA readout. The method, boiled down:
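Readout is fluorescent reporter-transcript fragments resolved by capillary electrophoresis after RT-PCR from HepG2 cells dosed for 24 h. Cells carried transfected GAL4-UAS reporter constructs measuring exogenous NR-GAL4 chimera activity; DMSO served as baseline.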

Assay [3] can be described thus: ATG_M_06_TRANS: Attagene TRANS-FACTORIAL HepG2 Assay for M06 Transcription Factor (Internal Marker) (AID 2282983; active = hit-call score of the fitted dose curve at least 0.9, where 1 is the maximum;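 also: reporter transcript level by RT-PCR then capillary electrophoresis fluorescence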). The conditions noted are these: HepG2 Attagene TRANS M06 internal marker reporter. The method, boiled down: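 Transfect HepG2 with MRTUs → dose compounds 24 h → isolate RNA, oligo(dT) RT → PCR with reporter primers → 6-FAM primer extension → HpaI digest → CE fragment analysis. Positive direction vs DMSO.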

Assay [4] can be described thus: ATG_M_32_TRANS: Attagene TRANS-FACTORIAL HepG2 Assay for M32 Transcription Factor (Internal Marker) (AID 2282984; active = hit-call score of the fitted dose curve at least 0.9, where 1 is the maximum;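 also: transcript level of a background control reporter unit measured by RT-PCR and capillary electrophoresis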). The conditions noted are these: HepG2 Attagene TRANS M32 internal marker reporter. The method, boiled down: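 Measures reporter mRNA induction in human HepG2 liver cells after 24 h chemical treatment. Transcripts from transiently transfected GAL4-UAS reporter units are amplified, fluorescently labelled and sized by capillary electrophoresis; gain of signal relative to DMSO.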

Assay [5] has as its target Nuclear respiratory factor 1 (Homo sapiens) (UniProt Q16656). As to the kind of experiment: ATG_NRF1_CIS: Attagene CIS-FACTORIAL HepG2 Assay for human Nuclear Respiratory Factor 1 (NRF1) Orphan Gene (AID 2282987). Particulars: HepG2 NRF1 cis-element reporter, Attagene multiplex; actives raise or lower the signal. The method, boiled down: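 Endogenous factor activity was captured via cis-element-driven reporter transcripts in HepG2 cells. Following 24 h chemical treatment, transcripts were quantified by RT-PCR and capillary electrophoresis.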

The target in assay [6] is Myc proto-oncogene protein (Homo sapiens) (UniProt P01106). The assay is described as follows: ATG_Myc_CIS: Attagene CIS-FACTORIAL HepG2 Assay for human Myelocytomatosis (Myc) Proto-Oncogene Transcription Factor (AID 2282990). Particulars: HepG2, Attagene cis-reporter transcription factor activity; actives raise or lower the signal. The method, boiled down: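 After 24 h chemical treatment of HepG2 cells carrying multiplexed cis-regulated reporter constructs, reporter transcripts quantified by RT-PCR and capillary electrophoresis of fluorescent fragments. Gain or loss fitted against DMSO baseline.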

A short description of assay [7]: ATG_NF_kB_CIS: Attagene CIS-FACTORIAL HepG2 Assay for human Nuclear Factor Kappa B (NF-kB) (AID 2282991). Particulars: HepG2 Attagene cis-factorial NF-kB reporter mRNA; actives raise or lower the signal. The method in brief: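 After 24 h compound incubation, transfected HepG2 cells yield total RNA; reporter cDNA is PCR-amplified, end-labelled with 6-FAM, HpaI-digested and analysed on a genetic analyser. Endogenous factor activity, DMSO-referenced bidirectional fit.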

The nature of assay [8]: ATG_NRF2_ARE_CIS: Attagene CIS-FACTORIAL HepG2 Assay for human Nuclear Factor Erythroid 2 Related Factor 2 (NFR2) response to Antioxidant Response Elements (ARE) (AID 2282992). The conditions noted are these: HepG2 Attagene ARE/NRF2 reporter, transcription factor activity; actives raise or lower the signal. The method in brief:
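Cis-factorial assay: transfected HepG2 reporter library, 24 h dosing, mRNA readout via RT-PCR/CE; DMSO-referenced bidirectional analysis.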

A short description of assay [9]: ATG_Oct_MLP_CIS: Attagene CIS-FACTORIAL HepG2 Assay for human Octamer-Binding Transcription Factor (Oct) (AID 2282993). Particulars: HepG2 Attagene cis-factorial Oct reporter, mRNA; actives raise or lower the signal. The method in brief:
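Cells of the HepG2 line express promoter-controlled reporter sequences whose mRNA levels, after 24 h treatment, are measured by RT-PCR and capillary electrophoresis. Increases and decreases are scored relative to DMSO.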

Assay [10] is described as follows: BSK_3C_TissueFactor: BioMAP Diversity Plus: 3C Assay for Tissue Factor Biomarker Activity (AID 2282997). Particulars: BioMAP 3C HUVEC, tissue factor biomarker readout; actives raise or lower the signal. The method in brief: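 ELISA read-out of Tissue Factor levels on human umbilical vein endothelium collected 24 h after chemical dosing. Gain or loss of signal was fitted relative to DMSO.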

A short description of assay [11]: BSK_3C_VCAM1: BioMAP Diversity Plus: 3C Assay for Vascular cell adhesion molecule 1 (VCAM1) Biomarker Activity (AID 2282999). Particulars: BioMAP 3C HUVEC, VCAM1 ELISA, cytokine-stimulated; actives raise or lower the signal. The method, boiled down:
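Endothelial cells from human umbilical vein are treated with test chemical. At 24 h, VCAM-1 is measured by ELISA, and responses in either direction are fitted relative to DMSO.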
Background: In an ELISA, binding on a coated surface is turned into a signal by an enzyme label.

The nature of assay [12]: BSK_4H_Eotaxin3: BioMAP Diversity Plus: 4H Assay for Eotaxin 3 Biomarker Activity (AID 2283000).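 Also: CCL26 protein level quantified by ELISA in parallel with SRB cytotoxicity check.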 The conditions noted are these: primary human endothelial cells (HUVEC); actives raise or lower the signal. The method, boiled down:
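Chemicals were added to human umbilical vein endothelium cultures, and Eotaxin-3 was quantified by ELISA at 24 h. Values were derived by bidirectional fitting with DMSO serving as negative control and activity baseline.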

Assay [13] addresses human Peroxisome Proliferator-activated Receptor alpha (PPARa), PPARA (gene 5465) (UniProt Q07869). The assay is described as follows: ATG_PPARa_TRANS: Attagene TRANS-FACTORIAL HepG2 Assay for human Peroxisome Proliferator-activated Receptor alpha (PPARa) (AID 2283001; active = hit-call score of the fitted dose curve at least 0.9, where 1 is the maximum;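 as to AC50: potency for gain of reporter signal over DMSO so agonist or activator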). The method, boiled down:
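Read-out is fluorescence of reporter cDNA fragments resolved by capillary electrophoresis after RT-PCR. Human HepG2 liver cells carried transfected PPARa-Gal4 chimera and GAL4-UAS reporter units, treated 24 h; activity scored as increase over DMSO.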

For assay [14], the target named is Nuclear receptor subfamily 4 group A member 2 (Homo sapiens) (UniProt P43354). As to the kind of experiment: ATG_NURR1_TRANS: Attagene TRANS-FACTORIAL HepG2 Assay for human Nuclear Receptor Related Protein 1 (NURR1) (AID 2282985; active = hit-call score of the fitted dose curve at least 0.9, where 1 is the maximum). The conditions noted are these: HepG2 Attagene TRANS reporter, mRNA readout. The method, boiled down:
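Transient transfection of HepG2, human liver cells, with multiple GAL4-UAS reporter transcription units. Cells dosed 24 h, RNA isolated, reverse-transcribed, PCR-amplified, FAM-labelled, HpaI-digested, sized by capillary electrophoresis. DMSO served as negative control.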

In assay [15] the target is Transcriptional activator Myb (Homo sapiens) (UniProt P10242). The assay is described as follows: ATG_Myb_CIS: Attagene CIS-FACTORIAL HepG2 Assay for human Myeloblastosis (Myb) Proto-Oncogene Transcription Factor (AID 2282986). Particulars: HepG2 Attagene CIS-FACTORIAL Myb reporter transcription; actives raise or lower the signal. The method in brief:
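Multiplexed cis-reporter system in HepG2: transient transfection, 24 h treatment, mRNA readout by RT-PCR and capillary electrophoresis. Both increases and decreases are scored versus DMSO negative control.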

The nature of assay [16]: ATG_NFI_CIS: Attagene CIS-FACTORIAL HepG2 Assay for human Nuclear Factor I (NFI) (AID 2282989). The conditions noted are these: HepG2 cis-regulatory reporter, NFI response element transcription; actives raise or lower the signal. The method in brief: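 After transient transfection of HepG2 with cis-promoter reporter constructs and 24 h dosing, RNA is reverse-transcribed, amplified, 6-FAM end-labelled and HpaI-digested before capillary analysis. Bidirectional curve fitting against DMSO.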

Assay [17] has as its target Cellular tumor antigen p53 (Homo sapiens) (UniProt P04637). The assay is described as follows: ATG_p53_CIS: Attagene CIS-FACTORIAL HepG2 Assay for human p53 Transcription Factor (AID 2282994). Particulars: HepG2 p53 cis-element reporter, Attagene mRNA; actives raise or lower the signal. The method in brief:
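Using HepG2 hepatoma cells carrying cis-acting multiplexed reporters, mRNA induction is detected after a 24 h exposure. Gain- and loss-of-signal responses are fitted relative to DMSO-treated cells.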

Assay [18] in a line: BSK_3C_uPAR: BioMAP Diversity Plus: 3C Assay for Urokinase-type plasminogen activator receptor (uPAR) Biomarker Activity (AID 2282998). Particulars: BioMAP 3C HUVEC, uPAR biomarker ELISA; actives raise or lower the signal. The method in brief:
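Endothelial primary cells of human umbilical vein origin received test chemical; 24 h later uPAR was assayed by ELISA. Fitting was bidirectional, DMSO as negative control.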

The target of assay [19] is Bile acid receptor (Homo sapiens) (UniProt Q96RI1). The assay is described as follows: ATG_FXR_TRANS: Attagene TRANS-FACTORIAL HepG2 Assay for Farnesoid X Receptor (FXR) (AID 2282979; active = hit-call score of the fitted dose curve at least 0.9, where 1 is the maximum;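 also: hits raise reporter mRNA above DMSO so AC50 marks FXR activation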). The conditions noted are these: HepG2 Attagene TRANS FXR-GAL4 reporter transcription. The method, boiled down: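 Transient transfection of HepG2 with multiplexed GAL4-UAS reporter units; exogenous FXR-GAL4 chimera. Dose 24 h → TriZol RNA → oligo(dT) RT → PCR, 6-FAM primer extension, HpaI cut → CE. Gain vs DMSO.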
Chain of Bile acid receptor (Homo sapiens) (Q96RI1 whole entry, looked up, the tested form may be a part): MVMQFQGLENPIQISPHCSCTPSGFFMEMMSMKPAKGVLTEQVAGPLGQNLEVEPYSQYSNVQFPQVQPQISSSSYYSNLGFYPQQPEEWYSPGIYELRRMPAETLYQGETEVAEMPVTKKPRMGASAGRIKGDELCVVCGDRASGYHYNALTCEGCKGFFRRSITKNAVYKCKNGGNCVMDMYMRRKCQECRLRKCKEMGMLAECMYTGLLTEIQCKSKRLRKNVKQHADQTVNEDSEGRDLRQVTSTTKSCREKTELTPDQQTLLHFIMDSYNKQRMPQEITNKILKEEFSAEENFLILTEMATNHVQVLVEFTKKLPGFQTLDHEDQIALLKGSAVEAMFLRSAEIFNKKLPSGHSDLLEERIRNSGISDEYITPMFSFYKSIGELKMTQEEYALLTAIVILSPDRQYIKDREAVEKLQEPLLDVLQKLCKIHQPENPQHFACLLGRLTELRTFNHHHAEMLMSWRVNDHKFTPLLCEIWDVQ

Chain of Cellular tumor antigen p53 (Homo sapiens) (P04637 whole entry, looked up): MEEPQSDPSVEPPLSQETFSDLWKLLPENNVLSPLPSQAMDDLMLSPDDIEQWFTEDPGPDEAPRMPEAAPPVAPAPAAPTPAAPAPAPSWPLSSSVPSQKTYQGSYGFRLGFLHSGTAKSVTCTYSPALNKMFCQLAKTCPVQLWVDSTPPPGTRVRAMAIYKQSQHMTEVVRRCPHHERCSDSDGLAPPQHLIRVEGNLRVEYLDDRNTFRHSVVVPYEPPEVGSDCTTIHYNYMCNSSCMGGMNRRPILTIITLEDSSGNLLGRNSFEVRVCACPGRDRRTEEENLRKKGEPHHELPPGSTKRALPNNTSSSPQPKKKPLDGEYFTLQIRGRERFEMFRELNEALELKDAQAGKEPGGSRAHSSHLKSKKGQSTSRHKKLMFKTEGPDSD
Chain of human Peroxisome Proliferator-activated Receptor alpha (PPARa), PPARA (gene 5465) (Q07869 whole entry, looked up, the tested form may be a part): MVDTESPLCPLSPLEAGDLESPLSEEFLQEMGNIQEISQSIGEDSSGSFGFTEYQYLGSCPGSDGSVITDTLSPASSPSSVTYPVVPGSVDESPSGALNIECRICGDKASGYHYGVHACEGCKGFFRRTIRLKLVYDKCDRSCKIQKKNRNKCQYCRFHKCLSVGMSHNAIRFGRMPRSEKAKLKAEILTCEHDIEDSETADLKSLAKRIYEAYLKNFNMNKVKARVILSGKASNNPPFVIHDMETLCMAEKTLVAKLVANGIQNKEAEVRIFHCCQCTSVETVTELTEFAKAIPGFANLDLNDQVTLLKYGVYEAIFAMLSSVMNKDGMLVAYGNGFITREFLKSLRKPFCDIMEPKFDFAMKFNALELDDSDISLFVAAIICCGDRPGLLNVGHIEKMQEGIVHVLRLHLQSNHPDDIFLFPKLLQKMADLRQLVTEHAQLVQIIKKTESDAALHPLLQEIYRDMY
Chain of Myc proto-oncogene protein (Homo sapiens) (P01106 whole entry, looked up, the tested form may be a part): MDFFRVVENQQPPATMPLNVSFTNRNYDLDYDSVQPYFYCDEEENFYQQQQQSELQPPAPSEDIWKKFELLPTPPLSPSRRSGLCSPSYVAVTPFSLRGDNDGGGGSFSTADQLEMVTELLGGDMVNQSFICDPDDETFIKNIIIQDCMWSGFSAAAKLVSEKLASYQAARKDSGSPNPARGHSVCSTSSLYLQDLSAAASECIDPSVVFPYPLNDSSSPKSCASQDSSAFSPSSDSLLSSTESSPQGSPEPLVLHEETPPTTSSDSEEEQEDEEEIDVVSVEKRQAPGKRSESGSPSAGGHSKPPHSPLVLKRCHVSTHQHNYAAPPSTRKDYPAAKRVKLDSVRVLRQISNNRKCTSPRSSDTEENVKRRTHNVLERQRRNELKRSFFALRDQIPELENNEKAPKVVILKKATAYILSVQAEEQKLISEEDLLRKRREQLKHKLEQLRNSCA
Chain of Transcriptional activator Myb (Homo sapiens) (P10242 whole entry, looked up): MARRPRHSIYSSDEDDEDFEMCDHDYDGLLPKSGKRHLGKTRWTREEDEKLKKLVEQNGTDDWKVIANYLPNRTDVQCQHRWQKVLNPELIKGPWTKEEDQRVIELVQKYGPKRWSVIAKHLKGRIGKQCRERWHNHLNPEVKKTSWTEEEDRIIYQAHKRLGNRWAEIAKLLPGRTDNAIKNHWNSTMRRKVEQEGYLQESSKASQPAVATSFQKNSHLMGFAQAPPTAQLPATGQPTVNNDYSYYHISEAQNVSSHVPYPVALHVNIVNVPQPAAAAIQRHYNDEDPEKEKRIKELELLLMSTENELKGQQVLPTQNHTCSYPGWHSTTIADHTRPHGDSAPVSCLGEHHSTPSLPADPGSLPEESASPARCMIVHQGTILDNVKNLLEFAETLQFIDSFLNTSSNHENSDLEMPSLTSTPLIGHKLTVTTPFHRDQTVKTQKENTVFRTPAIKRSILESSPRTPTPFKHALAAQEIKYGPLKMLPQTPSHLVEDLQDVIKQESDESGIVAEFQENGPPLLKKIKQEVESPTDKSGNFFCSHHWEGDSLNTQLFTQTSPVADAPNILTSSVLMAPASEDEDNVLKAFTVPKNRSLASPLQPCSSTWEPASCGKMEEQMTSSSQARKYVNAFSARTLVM
Chain of Oxysterols receptor LXR-beta (Homo sapiens) (P55055 whole entry, looked up, the tested form may be a part): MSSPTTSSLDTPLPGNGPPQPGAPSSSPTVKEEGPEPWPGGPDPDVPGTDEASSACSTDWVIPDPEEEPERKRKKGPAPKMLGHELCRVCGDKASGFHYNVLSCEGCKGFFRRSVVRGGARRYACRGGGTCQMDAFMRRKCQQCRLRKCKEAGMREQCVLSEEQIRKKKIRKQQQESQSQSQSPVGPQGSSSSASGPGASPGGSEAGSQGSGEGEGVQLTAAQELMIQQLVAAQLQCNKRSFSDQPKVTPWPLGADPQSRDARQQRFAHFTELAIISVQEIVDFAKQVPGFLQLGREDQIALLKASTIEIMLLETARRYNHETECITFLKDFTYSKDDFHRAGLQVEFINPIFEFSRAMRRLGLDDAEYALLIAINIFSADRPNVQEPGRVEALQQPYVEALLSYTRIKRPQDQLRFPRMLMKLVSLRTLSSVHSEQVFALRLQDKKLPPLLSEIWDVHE
Chain of Hepatocyte nuclear factor 4-alpha (Homo sapiens) (P41235 whole entry, looked up, the tested form may be a part): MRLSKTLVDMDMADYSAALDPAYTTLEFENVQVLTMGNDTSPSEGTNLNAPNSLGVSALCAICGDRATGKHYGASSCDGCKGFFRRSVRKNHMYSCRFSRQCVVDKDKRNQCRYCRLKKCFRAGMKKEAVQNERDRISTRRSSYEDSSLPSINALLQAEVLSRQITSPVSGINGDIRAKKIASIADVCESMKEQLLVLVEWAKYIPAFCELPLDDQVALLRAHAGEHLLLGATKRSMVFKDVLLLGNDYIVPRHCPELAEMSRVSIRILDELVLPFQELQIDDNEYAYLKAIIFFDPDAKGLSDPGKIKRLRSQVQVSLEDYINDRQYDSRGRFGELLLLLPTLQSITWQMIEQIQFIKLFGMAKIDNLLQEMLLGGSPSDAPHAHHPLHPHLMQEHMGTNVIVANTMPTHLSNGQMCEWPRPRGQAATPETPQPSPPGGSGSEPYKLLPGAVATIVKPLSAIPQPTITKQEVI
Chain of Nuclear respiratory factor 1 (Homo sapiens) (Q16656 whole entry, looked up): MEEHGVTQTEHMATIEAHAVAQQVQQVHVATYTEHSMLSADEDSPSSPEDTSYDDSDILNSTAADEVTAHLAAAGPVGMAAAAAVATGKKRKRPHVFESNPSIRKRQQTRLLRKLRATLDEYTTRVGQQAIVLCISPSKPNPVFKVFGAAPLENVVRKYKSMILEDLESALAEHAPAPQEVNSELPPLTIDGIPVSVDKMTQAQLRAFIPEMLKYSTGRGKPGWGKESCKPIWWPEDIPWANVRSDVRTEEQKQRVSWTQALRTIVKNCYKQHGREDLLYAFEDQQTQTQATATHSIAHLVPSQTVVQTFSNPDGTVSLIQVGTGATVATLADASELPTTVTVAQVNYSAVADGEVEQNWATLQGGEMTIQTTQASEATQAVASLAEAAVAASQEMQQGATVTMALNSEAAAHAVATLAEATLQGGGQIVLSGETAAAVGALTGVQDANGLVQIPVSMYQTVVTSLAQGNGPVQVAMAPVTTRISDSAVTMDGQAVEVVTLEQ
Chain of Nuclear receptor subfamily 4 group A member 2 (Homo sapiens) (P43354 whole entry, looked up, the tested form may be a part): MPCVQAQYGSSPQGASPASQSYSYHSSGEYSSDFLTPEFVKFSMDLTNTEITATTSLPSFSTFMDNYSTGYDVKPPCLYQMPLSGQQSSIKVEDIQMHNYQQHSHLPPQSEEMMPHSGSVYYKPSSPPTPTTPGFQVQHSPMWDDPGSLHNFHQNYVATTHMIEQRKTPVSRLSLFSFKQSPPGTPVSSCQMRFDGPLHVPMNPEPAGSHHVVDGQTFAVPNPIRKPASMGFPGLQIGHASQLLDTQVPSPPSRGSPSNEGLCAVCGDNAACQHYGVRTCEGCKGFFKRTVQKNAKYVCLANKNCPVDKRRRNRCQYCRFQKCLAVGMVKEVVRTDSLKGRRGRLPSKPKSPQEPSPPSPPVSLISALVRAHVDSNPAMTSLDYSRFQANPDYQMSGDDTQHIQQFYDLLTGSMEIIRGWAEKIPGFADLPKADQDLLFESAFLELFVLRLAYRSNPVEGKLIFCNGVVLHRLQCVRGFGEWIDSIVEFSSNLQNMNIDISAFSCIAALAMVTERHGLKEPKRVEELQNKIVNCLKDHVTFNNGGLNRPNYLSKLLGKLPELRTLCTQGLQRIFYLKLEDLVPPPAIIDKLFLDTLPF

In the case of `O=C(O)c1ccccc1C(c1ccc(O)cc1)c1ccc(O)cc1`, the result in assay [1], in assay [2], in [3], in assay [4], in assay [5] and in [6] was inactive. The call in assay [7], in assay [8], in assay [9], in assay [10], in assay [11] and in assay [12] was inactive. Also, in assay [13], the compound was called inactive.
As for `CCCCCCCCC(=O)O`, the compound was classed as inactive in assay [1], in assay [2], in [3], in assay [4], in [14] and in [15]. The compound was called inactive in assay [5], in [16], in [6], in assay [8], in assay [9] and in assay [17]. Moreover, the result in [10], in [18], in assay [11] and in assay [12] was inactive. Moreover, the AC50 – broadly, the midpoint of the concentration-response curve, whichever way the signal moves – in assay [13] was 11.4 µM (active) and 41.6 µM (active).
Consider `c1ccc2c(c1)Cc1ccccc1-2`, for which the outcome in [19], in [3], in assay [15], in [5], in assay [16] and in [6] was inactive. Moreover, the call in assay [7], in assay [8], in assay [9], in [17], in assay [18] and in assay [11] was inactive. Also, the outcome in assay [12] and in assay [13] was inactive. Also, the AC50 in assay [10] was 4.37 µM (active).
As to `Cc1ccc(S(=O)(=O)O)c(C)c1`, the compound was called inactive in assay [1], in assay [2], in assay [4], in assay [5], in assay [16] and in assay [6]. The result in assay [7], in [8], in assay [9], in assay [17] and in assay [13] was inactive.
Consider `C#C[C@]1(O)CC[C@H]2[C@@H]3CCC4=CC(=O)CC[C@@H]4[C@H]3CC[C@@]21C`, for which the result in [3], in assay [5], in assay [6], in [7], in [8] and in assay [9] was inactive. In addition, the outcome in assay [17], in assay [11] and in assay [12] was inactive. Further, the AC50 in assay [8] was 100 µM (active) and 79.6 µM (active); in [10], 15.3 µM (active).
